VLA-4 inh = inhibition in human VLA-4 binding assay, primary screen, VLA-4 allosteric modulator project, MLPCN library, flow cytometry, VLA-4 expressing cells; inhibition, % (about 7 µM as worked out from the volumes in the protocol); ligand binding flow cytometry; Integrin alpha-4 (Homo sapiens), P13612; hit rate 0.2% among 330,000; in the data active = inhibition above about 50%
APOBEC3A inh = APOBEC3A ssDNA deaminase inhibitors, primary screen, selectivity assay for APOBEC3G inhibitor project, biochemical, FAM/TAMRA oligo cleavage fluorescence | recombinant A3A, FAM/TAMRA ssDNA deamination fluorescence | inhibition, % at 20 µM | hit rate 0.41% among 330,000 | AID 493011, 2011;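 active = at least 40% inhibition at 20 µM here, with at most 30% in a related deaminase screen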;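 also: plate controls were A3A with DMSO for no effect and wells lacking A3A enzyme for full effect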
APOBEC3G inh = APOBEC3G DNA deaminase inhibitors, primary screen, biochemical, fluorescence, single-stranded DNA substrate, uHTS; AID 493012, 2011; inhibition, % at 20 µM; recombinant A3G, ssDNA deamination FAM/TAMRA fluorescence; DNA dC->dU-editing enzyme APOBEC-3G (Homo sapiens), Q9HC16; hit rate 0.28% among 330,000;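 active = inhibition of at least 40% at 20 µM, with no more than 30% in the related APOBEC3A deaminase screen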;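 also: plate controls were DMSO wells with A3G for no effect and wells lacking A3G enzyme for full effect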
beta cell repl = inducers of MIN6 beta-cell proliferation, primary screen, ATP luminescence, uHTS; MIN6 cells proliferation, ATPlite luminescence, 48 h; cells starved in 0.2% serum; 100% = growth in 10% serum; proliferation, % at 10 µM; hit rate 0.29% among 330,000;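 active = compounds whose signal lies at least 3.5 SD above the mean of all wells on their plate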;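 also: 0% = DMSO-treated cells in low-serum medium and 100% = 10% serum control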
NRP1-CendR mod = modulators of CendR peptide binding to NRP-1, primary screen, biochemical, fluorescence polarization, uHTS; Neuropilin-1 (Homo sapiens), O14786; FAM-RPARPAR peptide binding to NRP-1; inhibition, % at 25 µM; hit rate 0.85% among 360,000;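 active = inhibition or corrected inhibition above about 18%, plus a signal ratio from 0.5 to 1.5, limit read from the data, passing the limit was not always enough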
Target sequence (O14786 whole entry, looked up): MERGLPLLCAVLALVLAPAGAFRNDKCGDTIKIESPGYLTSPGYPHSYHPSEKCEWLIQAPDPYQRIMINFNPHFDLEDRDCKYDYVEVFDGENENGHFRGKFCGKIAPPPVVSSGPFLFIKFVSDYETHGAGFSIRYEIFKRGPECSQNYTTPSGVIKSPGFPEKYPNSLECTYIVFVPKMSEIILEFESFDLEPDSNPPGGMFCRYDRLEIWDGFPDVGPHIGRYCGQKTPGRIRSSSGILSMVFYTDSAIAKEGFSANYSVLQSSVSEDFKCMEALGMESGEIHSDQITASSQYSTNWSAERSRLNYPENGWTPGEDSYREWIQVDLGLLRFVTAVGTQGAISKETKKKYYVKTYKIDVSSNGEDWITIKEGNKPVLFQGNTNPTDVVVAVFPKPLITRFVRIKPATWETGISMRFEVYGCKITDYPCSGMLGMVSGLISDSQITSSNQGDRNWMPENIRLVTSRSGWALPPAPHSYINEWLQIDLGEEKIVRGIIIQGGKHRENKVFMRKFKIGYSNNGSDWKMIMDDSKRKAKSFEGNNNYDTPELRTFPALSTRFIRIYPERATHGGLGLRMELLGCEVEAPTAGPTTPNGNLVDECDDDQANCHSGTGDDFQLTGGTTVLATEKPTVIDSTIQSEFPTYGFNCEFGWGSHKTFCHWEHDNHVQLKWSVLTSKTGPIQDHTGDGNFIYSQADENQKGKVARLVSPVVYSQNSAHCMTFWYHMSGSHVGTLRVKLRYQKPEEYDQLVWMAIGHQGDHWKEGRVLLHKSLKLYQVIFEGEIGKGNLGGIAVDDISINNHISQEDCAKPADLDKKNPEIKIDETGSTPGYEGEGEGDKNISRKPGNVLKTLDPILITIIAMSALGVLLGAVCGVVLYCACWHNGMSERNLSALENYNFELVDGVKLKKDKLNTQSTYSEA
* marks the source's active call; other numbers are inactive results; . = not tested or not shown. Rows were chosen to be rich in hits. Some 1.8% of all compounds tested hit in one or more screens of this group.

SMILES	VLA-4 inh	APOBEC3A inh	APOBEC3G inh	beta cell repl	NRP1-CendR mod
COC(=O)c1cc(C)nc2c1C(=O)C(=O)C=C2N1CCOCC1	-4.5	2.6	-6.5	-4.1	28.7*
CCOC(=O)C1=C(COC(=O)/C=C/c2ccc(Cl)cc2)NC(=O)NC1C (centres undefined)	-4.9	-1.1	-6.4	-0.5	10.5
COc1ccc(-n2nc3c(N)n[nH]c3cc2=O)cc1	14.6	0.1	-1.9	0.3	28.6*
Cc1ccc(C)c(NC(=O)c2ccc3ccccc3n2)c1	-1.9	-3.0	-3.8	-0.6	1.8
O=C(COCc1cc(-c2ccc3c(c2)OCO3)on1)N1CCN(c2cccc(C(F)(F)F)c2)CC1	7.2	0.8	4.8	-7.9	19.0*
COc1ccc2cc(C(=O)NCc3ccccc3)c(=Nc3ccc(C(=O)O)cc3)oc2c1	-21.4	-6.2	-11.2	-3.3	45.9*
N#Cc1c(N2CCCC2)nc(N)c2c(N)nc(N3CCCC3)cc12	5.0	-3.9	-3.4	-3.8	32.0*
O=C1C=CC(=O)c2c(O)c(CO)c(CO)c(O)c21	.	.	.	.	59.3*
Oc1c(CN2CCCC(C(F)(F)F)C2)cc(Cl)c2ccccc12 (centres undefined)	-5.2	4.1	-2.0	-5.1	1.7
O=C1Nc2ccccc2C12OCCO2	1.1	1.0	-0.3	-1.8	34.9*
COC(=O)[C@]1(C)N[C@H](CN(C)C(=O)c2ccc(C)cc2)[C@@H]2C(=O)N(Cc3ccccc3)C(=O)[C@@H]21	-10.7	1.6	0.0	-2.5	-7.5
CC(C)[C@H]1C=C(C(=O)O)O[C@@H](OCCCCO)C1	.	6.0	3.6	-2.3	26.0*
O=C(OCC(=O)N1CCCC1=O)C1CCN(S(=O)(=O)c2c(Cl)cccc2Cl)CC1	-4.9	0.3	-1.3	-2.7	16.1
CC1(C(=O)NS(=O)(=O)c2ccc3c(c2)CCO3)CCN1C(=O)c1ccccc1CCc1ccccc1 (centres undefined)	.	.	.	.	-11.5
COc1ccc(C2/C=C\CN(C(=O)C3CCCCC3)CC(=O)N2Cc2ccc(F)cc2)cc1 (centres undefined)	.	-0.9	-7.3	-2.4	34.4*
C=CCN(C(=O)c1csnn1)C(C(=O)NCc1ccccc1)c1c(F)cccc1Cl (centres undefined)	2.3	-2.6	-5.3	-0.2	26.8*
CCOC(=O)C1=C(c2ccccc2)OC(N)=C(C#N)C1C(C)C (centres undefined)	1.8	-3.9	-4.7	0.2	49.8*
O=C1c2cc([N+](=O)[O-])cc3cc([N+](=O)[O-])cc(c23)C(=O)N1c1ccccn1	-62.8	.	.	.	28.1*
Cc1ccc(NC(=O)CNC(=O)c2ccc(C)o2)cc1	-3.6	-2.9	-1.2	-1.4	-10.1
CC(=O)Nc1ccc(NC(=O)Nc2ccccc2C)cc1	2.1	-0.4	20.9	-2.3	-6.7
CCOC(=O)c1c(C)[nH]c(C)c1S(=O)(=O)N(C)CC(=O)Nc1cccc(C)c1	0.1	-2.9	-7.3	1.6	1.4
Cc1ccc(F)cc1C(=O)N1CCCCC1c1cc(C(=O)NCc2ccccc2)no1 (centres undefined)	.	.	.	.	21.6*
CCC1=C(OC(=O)N(CC)CC)N2C(=O)OC(=NCC(=O)OC)[C@]2(Cc2ccccc2)[C@H]2C1=CC[C@H]1C(=O)N(CC(=O)OC)C(=O)[C@H]12	16.7	-3.1	-10.9	2.0	27.3*
COc1cccc(-c2ncc3ccccc3c2COC(=O)c2ccc(C(F)(F)F)cc2)c1	0.0	0.5	-5.8	-4.8	28.8*
COC(=O)COc1ccc(S(=O)(=O)N2CCN(c3ccc(OC)cc3)CC2)cc1	7.5	0.2	-1.6	-4.3	24.0*
COc1ccc(C)cc1S(=O)(=O)Nc1cc2c3c(c1)C(C)C(=O)N3CCC2 (centres undefined)	13.8	1.7	-4.5	-1.7	22.6*
CN(C)CCCNc1nc(-c2ccccc2)nc2ccccc12	9.8	-0.5	-7.6	-3.4	-3.4
CC(C)CC(NS(=O)(=O)c1ccccc1S(=O)(=O)NC(CC(C)C)C(=O)O)C(=O)O (centres undefined)	12.6	-4.0	-6.2	-3.9	25.5*
CCOCCCNC(=O)C(c1ccc(C)cc1)N(Cc1cccs1)C(=O)c1ccccc1O (centres undefined)	-0.1	-1.0	-8.4	-1.1	29.3*

Bioassay records as filed in PubChem.
